The values below come from PubChem BioAssay (EPA / NIEHS).

Results filed as inconclusive are left out. The source made the active and inactive calls. Rule for the calls, unless noted: active = hit-call score of the fitted dose curve at least 0.9, where 1 is the maximum; inactive = score below 0.9.

Test [1] can be described thus: BSK_4H_Eotaxin3: BioMAP Diversity Plus: 4H Assay for Eotaxin 3 Biomarker Activity (AID 2283000).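 For outcome: CCL26 protein level quantified by ELISA in parallel with SRB cytotoxicity check.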 To be noted: primary human endothelial cells (HUVEC); actives raise or lower the signal. In a few lines:
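HUVEC, 24 h post-dose, ELISA for Eotaxin-3/CCL26. Gain or loss of signal fitted bidirectionally vs DMSO baseline.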

The target in test [2] is human Peroxisome Proliferator-activated Receptor alpha (PPARa), PPARA (gene 5465) (UniProt Q07869). Kind of test: ATG_PPARa_TRANS: Attagene TRANS-FACTORIAL HepG2 Assay for human Peroxisome Proliferator-activated Receptor alpha (PPARa) (AID 2283001; active = hit-call score of the fitted dose curve at least 0.9, where 1 is the maximum). In a few lines:
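Gain-of-signal endpoint: reporter mRNA induction relative to DMSO, detected by fluorescent RT-PCR and capillary electrophoresis. HepG2 cells transiently carried GAL4-UAS-driven reporter units plus NR-Gal4 fusion; exposure lasted 24 h.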

Read-out in test [3]: Intercellular Adhesion Molecule 1 (ICAM1), ICAM1 (gene 3383)
The test can be described thus: BSK_3C_ICAM1: BioMAP Diversity Plus: 3C Assay for Intercellular Adhesion Molecule 1 (ICAM1) Biomarker Activity (AID 2283003). Conditions: primary human endothelial cells (HUVEC); actives raise or lower the signal. In a few lines:
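ICAM-1 levels measured by ELISA after HUVEC cultures in the 3C system had been dosed for 24 h. Gain or loss of signal relative to DMSO was fitted in both directions.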

For test [4], the target named is Peroxisome proliferator-activated receptor gamma (Homo sapiens) (UniProt P37231). The test can be described thus: ATG_PPARg_TRANS: Attagene TRANS-FACTORIAL HepG2 Assay for human Peroxisome Proliferator-activated Receptor-gamma (PPARg) (AID 2283007; active = hit-call score of the fitted dose curve at least 0.9, where 1 is the maximum). In short, it runs like this:
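Read-out: reporter mRNA induction, detected by fluorescence after RT-PCR and capillary electrophoresis. Transiently transfected human HepG2 liver cells carrying a chimeric NR-Gal4 construct were dosed for 24 h; activity was fitted upward relative to DMSO.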

Test [5] addresses human RAR-related Orphan Receptor gamma (RORg), RORC (gene 6097) (UniProt P51449). The test can be described thus: ATG_RORg_TRANS: Attagene TRANS-FACTORIAL HepG2 Assay for human RAR-related Orphan Receptor gamma (RORg) (AID 2283011; active = hit-call score of the fitted dose curve at least 0.9, where 1 is the maximum). In a few lines: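 Readout: reporter transcript induction (RT-PCR, fluorescent primer extension, capillary electrophoresis) after 24 h compound exposure of transiently transfected HepG2 cells carrying a RORg-Gal4 chimera and GAL4-UAS reporters; DMSO served as baseline, with increasing signal fitted.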

Test [6] concerns the target Retinoic acid receptor RXR-alpha (Homo sapiens) (UniProt P19793). The test can be described thus: ATG_RXRa_TRANS: Attagene TRANS-FACTORIAL HepG2 Assay for human Retinoid X Receptor alpha (RXRa) (AID 2283012; active = hit-call score of the fitted dose curve at least 0.9, where 1 is the maximum). In a few lines: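 Transient transfection of human HepG2 with multiple GAL4-UAS reporter constructs; 24 h compound exposure; total RNA isolated, reverse-transcribed, PCR-amplified, 6-FAM labelled, HpaI-cut, resolved by capillary electrophoresis. Positive-direction fit versus DMSO.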

For test [7], the target named is human Retinoid X Receptor beta (RXRb), RXRB (gene 6257) (UniProt P28702). Kind of test: ATG_RXRb_TRANS: Attagene TRANS-FACTORIAL HepG2 Assay for human Retinoid X Receptor beta (RXRb) (AID 2283013; active = hit-call score of the fitted dose curve at least 0.9, where 1 is the maximum). In short, it runs like this:
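Transfect HepG2 with GAL4-UAS multi-reporter constructs (chimeric NR-Gal4, TRANS format); dose compound 24 h; isolate RNA, RT-PCR, FAM primer extension, HpaI digest; quantify by capillary electrophoresis; positive direction vs DMSO.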

Read-out in test [8]: E-selectin (Homo sapiens) (UniProt P16581)
The test can be described thus: BSK_3C_Eselectin: BioMAP Diversity Plus: 3C Assay for Eselectin Biomarker Activity (AID 2283015).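 For outcome: cell surface E-selectin protein quantified by ELISA 24 h after dosing.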 To be noted: primary human endothelial cells (HUVEC); actives raise or lower the signal. In short, it runs like this: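 Primary human umbilical vein endothelial cells (3C system) were dosed with chemical and cell-surface E-selectin measured by ELISA 24 h later. Bidirectional curve fitting used DMSO as negative control and baseline.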

Read-out in test [9]: Interleukin-1 alpha (IL1a), IL1A (gene 3552)
Kind of test: BSK_BE3C_IL1a: BioMAP Diversity Plus: BE3C Assay for Interleukin-1 alpha (IL1a) Biomarker Activity (AID 2283016). To be noted: primary human bronchial epithelial cells; actives raise or lower the signal. In short, it runs like this:
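BE3C primary human bronchial epithelium; cpd 24 h; IL-1a by ELISA; bidirectional fit vs DMSO; parallel SRB (0.1% SRB, 10% TCA fix, 560 nm) for cytotoxicity.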

Read-out in test [10]: Monocyte Chemoattractant Protein-1 (MCP1), CCL2 (gene 6347)
The test can be described thus: BSK_3C_MCP1: BioMAP Diversity Plus: 3C Assay for Monocyte Chemoattractant Protein-1 (MCP1) Biomarker Activity (AID 2283017). To be noted: primary human endothelial cells (HUVEC); actives raise or lower the signal. In a few lines:
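Primary human umbilical vein endothelial cells (3C system) were exposed to test chemical for 24 h, after which MCP-1 was quantified by ELISA. Activity was fitted bidirectionally against DMSO as negative control and baseline.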

Read-out in test [11]: Monocyte Chemoattractant Protein-1 (MCP1), CCL2 (gene 6347)
The test can be described thus: BSK_4H_MCP1: BioMAP Diversity Plus: 4H Assay for Monocyte Chemoattractant Protein-1 (MCP1) Biomarker Activity (AID 2283018). Conditions: primary human endothelial cells (HUVEC); actives raise or lower the signal. In short, it runs like this: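 ELISA read-out of MCP-1 from human vascular endothelial primary cells taken at 24 hours after compound exposure. Activity was fitted in both directions relative to DMSO, which served as negative control.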

Read-out in test [12]: Human Leukocyte Antigen - DR isotype (HLADR), HLA-DRA (gene 3122)
The test can be described thus: BSK_3C_HLADR: BioMAP Diversity Plus: 3C Assay for Human Leukocyte Antigen - DR isotype (HLADR) Biomarker Activity (AID 2283019). Conditions: primary human endothelial cells (HUVEC); actives raise or lower the signal. In short, it runs like this: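 Primary human umbilical vein endothelial cells (3C system) were dosed with compound and cell-surface HLA-DR was quantified by ELISA at 24 h. Activity was fitted bidirectionally against DMSO as negative control and baseline.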

Read-out in test [13]: Interleukin-8 (IL8), CXCL8 (gene 3576)
Kind of test: BSK_3C_IL8: BioMAP Diversity Plus: 3C Assay for Interleukin-8 (IL8) Biomarker Activity (AID 2283020). To be noted: primary human endothelial cells (HUVEC); actives raise or lower the signal. In short, it runs like this: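 ELISA read-out of IL-8 from human umbilical vein endothelium, measured 24 h after chemical dosing. Activity is expressed relative to DMSO negative control, with both increases and decreases fitted.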

The target of test [14] is human Retinoic Acid Receptor beta (RARb), RARB (gene 5915) (UniProt P10826). The test can be described thus: ATG_RARb_TRANS: Attagene TRANS-FACTORIAL HepG2 Assay for human Retinoic Acid Receptor beta (AID 2283004; active = hit-call score of the fitted dose curve at least 0.9, where 1 is the maximum). In a few lines: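 HepG2 cells transiently transfected with multiplexed GAL4-UAS reporter units expressing chimeric NR–Gal4 fusions; 24 h compound exposure. Reporter mRNA quantified by RT-PCR, 6-FAM labelling, HpaI digestion and capillary electrophoresis; gain-of-signal fitted against DMSO baseline.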

Test [15] addresses Retinoic acid receptor alpha (Homo sapiens) (UniProt P10276). Kind of test: ATG_RARa_TRANS: Attagene TRANS-FACTORIAL HepG2 Assay for human Retinoic Acid Receptor alpha (RARa) (AID 2283005; active = hit-call score of the fitted dose curve at least 0.9, where 1 is the maximum). In short, it runs like this:
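HepG2 cells transiently transfected with multiple reporter units expressing chimeric RARα-GAL4 fusion, with GAL4-UAS-driven reporters. After 24 h compound exposure, reporter mRNA induction quantified by RT-PCR and capillary electrophoresis with fluorescent labeling; gain-of-signal fitted relative to DMSO control.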

Test [16] can be described thus: BSK_3C_Proliferation: Cell Proliferation Assessment in the BioMAP Diversity Plus: 3C Assay (AID 2283006).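 For AC50: potency may reflect either rise or fall in cell number versus DMSO.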 Conditions: primary human endothelial cells (HUVEC). In short, it runs like this: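 Read-out is total protein by SRB absorbance at 560 nm, taken as a proxy for relative cell number. Primary human umbilical vein endothelium cultured below confluence was dosed for 48 h, TCA-fixed and SRB-stained; curves were fitted bidirectionally versus DMSO.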

The target in test [17] is Nuclear receptor subfamily 1 group I member 2 (Homo sapiens) (UniProt O75469). Kind of test: ATG_PXR_TRANS: Attagene TRANS-FACTORIAL HepG2 Assay for human Pregnane X Receptor (PXR) (AID 2283008; active = hit-call score of the fitted dose curve at least 0.9, where 1 is the maximum). In short, it runs like this:
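Fluorescence intensity of FAM-labelled, HpaI-digested reporter amplicons, separated by capillary electrophoresis, quantifies induction. HepG2 cells with PXR-Gal4 trans-reporter system were exposed 24 h; DMSO defines baseline.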

Test [18] addresses human Retinoic Acid Receptor gamma (RARg), RARG (gene 5916) (UniProt P13631). Kind of test: ATG_RARg_TRANS: Attagene TRANS-FACTORIAL HepG2 Assay for human Retinoic Acid Receptor gamma (RARg) (AID 2283009; active = hit-call score of the fitted dose curve at least 0.9, where 1 is the maximum). In short, it runs like this: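 Transient transfection of HepG2 with multi-reporter constructs, then 24 h chemical treatment. Total RNA isolated, reverse-transcribed, PCR-amplified, fluorescently labelled and resolved by capillary electrophoresis; activity scored as mRNA induction versus DMSO.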

Test [19] concerns the target human RAR-related Orphan Receptor beta (RORb), RORB (gene 6096) (UniProt Q92753). The test can be described thus: ATG_RORb_TRANS: Attagene TRANS-FACTORIAL HepG2 Assay for human RAR-related Orphan Receptor beta (RORb) (AID 2283010; active = hit-call score of the fitted dose curve at least 0.9, where 1 is the maximum). In a few lines:
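Readout is reporter-gene mRNA induction, detected as fluorescence after RT-PCR and capillary electrophoresis, fitted for gain of signal against DMSO controls. Transiently transfected HepG2 liver cells carrying GAL4-UAS reporter constructs were treated for 24 hours.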

human Retinoid X Receptor beta (RXRb), RXRB (gene 6257), sequence (P28702 whole entry, looked up, the tested form may be a part): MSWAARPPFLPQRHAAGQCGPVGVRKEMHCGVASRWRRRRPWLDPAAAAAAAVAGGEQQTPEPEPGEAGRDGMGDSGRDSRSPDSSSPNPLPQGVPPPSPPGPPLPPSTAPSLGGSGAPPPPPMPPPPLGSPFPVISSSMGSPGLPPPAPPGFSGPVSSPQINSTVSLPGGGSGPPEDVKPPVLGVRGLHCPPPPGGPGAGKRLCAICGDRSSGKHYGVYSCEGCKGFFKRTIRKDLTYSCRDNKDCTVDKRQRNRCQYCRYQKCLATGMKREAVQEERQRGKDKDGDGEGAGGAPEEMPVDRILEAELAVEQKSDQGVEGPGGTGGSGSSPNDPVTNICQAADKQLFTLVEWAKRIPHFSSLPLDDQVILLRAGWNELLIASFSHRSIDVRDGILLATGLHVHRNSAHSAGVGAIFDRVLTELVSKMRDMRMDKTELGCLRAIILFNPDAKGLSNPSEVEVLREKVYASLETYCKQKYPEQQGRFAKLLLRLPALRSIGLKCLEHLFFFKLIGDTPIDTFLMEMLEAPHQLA
Retinoic acid receptor RXR-alpha (Homo sapiens), sequence (P19793 whole entry, looked up, the tested form may be a part): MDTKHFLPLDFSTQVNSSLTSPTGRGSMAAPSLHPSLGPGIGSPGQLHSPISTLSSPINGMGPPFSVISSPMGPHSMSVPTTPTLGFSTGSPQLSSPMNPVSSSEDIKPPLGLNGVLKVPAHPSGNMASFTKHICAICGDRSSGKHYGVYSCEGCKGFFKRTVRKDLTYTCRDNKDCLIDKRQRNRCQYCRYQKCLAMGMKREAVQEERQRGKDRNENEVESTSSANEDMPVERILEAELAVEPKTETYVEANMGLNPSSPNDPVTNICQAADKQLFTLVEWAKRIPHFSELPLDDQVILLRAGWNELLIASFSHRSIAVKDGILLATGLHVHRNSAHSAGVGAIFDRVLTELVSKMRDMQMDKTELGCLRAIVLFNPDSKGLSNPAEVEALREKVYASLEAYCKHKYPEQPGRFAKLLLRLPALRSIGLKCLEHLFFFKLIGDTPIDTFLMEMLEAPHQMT
E-selectin (Homo sapiens), sequence (P16581 whole entry, looked up): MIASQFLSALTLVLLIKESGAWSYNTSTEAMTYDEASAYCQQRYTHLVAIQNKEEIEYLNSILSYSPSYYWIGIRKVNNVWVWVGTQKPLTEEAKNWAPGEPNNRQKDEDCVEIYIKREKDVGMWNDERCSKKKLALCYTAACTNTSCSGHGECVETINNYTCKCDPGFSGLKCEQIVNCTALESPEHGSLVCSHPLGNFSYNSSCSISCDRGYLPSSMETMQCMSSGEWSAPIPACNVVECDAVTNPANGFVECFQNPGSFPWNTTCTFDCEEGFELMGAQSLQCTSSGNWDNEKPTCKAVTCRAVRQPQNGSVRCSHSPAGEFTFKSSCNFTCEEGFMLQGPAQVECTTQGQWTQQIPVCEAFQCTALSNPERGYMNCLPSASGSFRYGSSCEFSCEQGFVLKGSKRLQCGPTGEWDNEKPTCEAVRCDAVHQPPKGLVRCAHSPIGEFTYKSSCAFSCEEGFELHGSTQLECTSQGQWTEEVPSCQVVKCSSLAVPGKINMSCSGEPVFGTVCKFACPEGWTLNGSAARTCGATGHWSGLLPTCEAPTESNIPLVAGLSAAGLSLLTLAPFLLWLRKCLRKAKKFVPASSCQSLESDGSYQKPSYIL
human Peroxisome Proliferator-activated Receptor alpha (PPARa), PPARA (gene 5465), sequence (Q07869 whole entry, looked up, the tested form may be a part): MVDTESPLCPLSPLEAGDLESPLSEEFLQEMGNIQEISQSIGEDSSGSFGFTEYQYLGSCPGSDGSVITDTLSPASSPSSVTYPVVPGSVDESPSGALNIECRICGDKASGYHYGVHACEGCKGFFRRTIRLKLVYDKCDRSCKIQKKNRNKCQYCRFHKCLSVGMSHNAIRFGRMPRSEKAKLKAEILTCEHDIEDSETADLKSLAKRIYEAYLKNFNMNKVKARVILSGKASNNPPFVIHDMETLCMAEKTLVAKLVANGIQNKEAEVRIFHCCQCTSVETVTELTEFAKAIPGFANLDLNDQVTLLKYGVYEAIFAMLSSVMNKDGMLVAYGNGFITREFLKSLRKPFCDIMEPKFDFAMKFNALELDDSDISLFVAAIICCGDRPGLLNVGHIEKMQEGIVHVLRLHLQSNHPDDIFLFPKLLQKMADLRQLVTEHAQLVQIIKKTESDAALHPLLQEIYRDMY
human RAR-related Orphan Receptor gamma (RORg), RORC (gene 6097), sequence (P51449 whole entry, looked up, the tested form may be a part): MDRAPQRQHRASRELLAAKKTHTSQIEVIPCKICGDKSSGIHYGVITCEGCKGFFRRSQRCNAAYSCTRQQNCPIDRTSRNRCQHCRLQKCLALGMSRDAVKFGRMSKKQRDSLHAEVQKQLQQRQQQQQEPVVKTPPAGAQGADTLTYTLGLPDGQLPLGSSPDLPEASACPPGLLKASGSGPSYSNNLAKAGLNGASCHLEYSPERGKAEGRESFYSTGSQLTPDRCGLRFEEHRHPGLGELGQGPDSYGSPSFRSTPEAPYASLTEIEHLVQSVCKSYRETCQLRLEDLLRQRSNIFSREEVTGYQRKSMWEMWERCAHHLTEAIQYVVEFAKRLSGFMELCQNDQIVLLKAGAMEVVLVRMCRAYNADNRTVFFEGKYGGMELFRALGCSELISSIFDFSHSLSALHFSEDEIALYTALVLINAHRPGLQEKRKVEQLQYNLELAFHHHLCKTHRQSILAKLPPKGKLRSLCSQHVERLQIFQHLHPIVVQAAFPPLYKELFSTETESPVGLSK
Peroxisome proliferator-activated receptor gamma (Homo sapiens), sequence (P37231 whole entry, looked up, the tested form may be a part): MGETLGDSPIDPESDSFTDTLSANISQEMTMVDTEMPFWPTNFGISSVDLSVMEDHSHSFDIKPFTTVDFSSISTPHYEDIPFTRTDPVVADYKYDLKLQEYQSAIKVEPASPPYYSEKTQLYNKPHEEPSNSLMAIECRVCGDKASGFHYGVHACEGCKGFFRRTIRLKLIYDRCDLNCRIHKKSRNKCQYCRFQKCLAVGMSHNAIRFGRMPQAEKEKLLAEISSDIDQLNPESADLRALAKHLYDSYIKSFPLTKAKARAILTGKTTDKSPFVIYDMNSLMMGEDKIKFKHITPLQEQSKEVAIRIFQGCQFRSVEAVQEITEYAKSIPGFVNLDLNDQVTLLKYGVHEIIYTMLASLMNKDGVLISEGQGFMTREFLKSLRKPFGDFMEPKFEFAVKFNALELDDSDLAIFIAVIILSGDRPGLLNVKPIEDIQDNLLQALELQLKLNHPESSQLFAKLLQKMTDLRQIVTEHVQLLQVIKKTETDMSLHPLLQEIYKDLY
human Retinoic Acid Receptor gamma (RARg), RARG (gene 5916), sequence (P13631 whole entry, looked up): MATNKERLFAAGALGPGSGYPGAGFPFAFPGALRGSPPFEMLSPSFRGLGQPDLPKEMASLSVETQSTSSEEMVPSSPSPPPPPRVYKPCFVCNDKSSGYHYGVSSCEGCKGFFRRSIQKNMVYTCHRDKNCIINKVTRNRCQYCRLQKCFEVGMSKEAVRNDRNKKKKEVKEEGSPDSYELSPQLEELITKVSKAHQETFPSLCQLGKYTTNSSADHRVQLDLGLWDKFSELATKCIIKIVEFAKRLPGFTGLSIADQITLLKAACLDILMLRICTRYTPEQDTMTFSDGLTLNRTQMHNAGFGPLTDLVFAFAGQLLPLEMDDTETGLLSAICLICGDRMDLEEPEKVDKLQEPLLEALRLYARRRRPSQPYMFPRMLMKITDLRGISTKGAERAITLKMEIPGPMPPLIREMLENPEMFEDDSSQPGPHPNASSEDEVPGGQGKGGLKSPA
Nuclear receptor subfamily 1 group I member 2 (Homo sapiens), sequence (O75469 whole entry, looked up, the tested form may be a part): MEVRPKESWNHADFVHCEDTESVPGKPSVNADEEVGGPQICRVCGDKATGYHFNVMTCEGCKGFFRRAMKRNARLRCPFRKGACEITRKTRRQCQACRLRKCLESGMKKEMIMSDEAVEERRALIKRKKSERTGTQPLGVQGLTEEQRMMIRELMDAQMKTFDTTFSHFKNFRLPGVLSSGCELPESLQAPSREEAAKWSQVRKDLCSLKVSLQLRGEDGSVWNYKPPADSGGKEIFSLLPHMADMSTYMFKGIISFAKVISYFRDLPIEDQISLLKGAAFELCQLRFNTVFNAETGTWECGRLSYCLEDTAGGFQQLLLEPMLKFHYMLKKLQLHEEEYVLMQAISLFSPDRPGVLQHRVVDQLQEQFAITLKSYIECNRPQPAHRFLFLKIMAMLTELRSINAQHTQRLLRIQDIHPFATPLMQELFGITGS
human Retinoic Acid Receptor beta (RARb), RARB (gene 5915), sequence (P10826 whole entry, looked up, the tested form may be a part): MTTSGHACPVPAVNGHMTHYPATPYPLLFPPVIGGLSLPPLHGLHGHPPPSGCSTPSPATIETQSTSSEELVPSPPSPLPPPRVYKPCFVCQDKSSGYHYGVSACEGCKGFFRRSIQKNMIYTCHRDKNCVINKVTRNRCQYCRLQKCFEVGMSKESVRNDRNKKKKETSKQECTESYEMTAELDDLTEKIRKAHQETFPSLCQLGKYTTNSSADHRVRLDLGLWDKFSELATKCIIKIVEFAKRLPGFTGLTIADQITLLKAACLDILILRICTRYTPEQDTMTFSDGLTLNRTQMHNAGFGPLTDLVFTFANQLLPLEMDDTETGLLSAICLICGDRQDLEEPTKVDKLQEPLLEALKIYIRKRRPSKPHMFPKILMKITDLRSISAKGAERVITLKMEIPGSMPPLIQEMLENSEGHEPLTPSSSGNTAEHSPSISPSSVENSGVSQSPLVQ
Retinoic acid receptor alpha (Homo sapiens), sequence (P10276 whole entry, looked up, the tested form may be a part): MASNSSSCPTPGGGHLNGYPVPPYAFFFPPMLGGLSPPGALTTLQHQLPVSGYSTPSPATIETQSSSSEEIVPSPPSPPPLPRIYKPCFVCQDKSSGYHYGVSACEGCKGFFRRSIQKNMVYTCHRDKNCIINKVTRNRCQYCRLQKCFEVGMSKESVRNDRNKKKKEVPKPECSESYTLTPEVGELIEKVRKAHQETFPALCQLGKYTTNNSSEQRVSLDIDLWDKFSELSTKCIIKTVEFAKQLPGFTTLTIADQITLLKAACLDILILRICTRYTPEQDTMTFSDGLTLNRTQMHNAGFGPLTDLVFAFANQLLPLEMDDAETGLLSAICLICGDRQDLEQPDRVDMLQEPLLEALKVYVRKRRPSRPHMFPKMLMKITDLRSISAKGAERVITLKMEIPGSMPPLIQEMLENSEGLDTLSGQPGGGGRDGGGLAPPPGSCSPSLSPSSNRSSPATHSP

As to `Nc1c(Cl)c(Cl)nc(C(=O)O)c1Cl`, the outcome in [1], in [2], in [3], in test [4], in test [5] and in test [6] was inactive. Moreover, the molecule was classed as inactive in [7], in [8], in test [9], in [10], in test [11] and in test [12]. Moreover, the result in [13] was inactive.

As for `CS(=O)(=O)c1cc(C(F)(F)F)ccc1C(=O)c1cnoc1C1CC1`, the result in test [1], in test [2], in test [3], in [14], in test [15] and in test [16] was inactive. Besides, the molecule was classed as inactive in test [17], in [18], in test [5], in test [6], in test [7] and in test [8]. Further, the result in [9], in test [10], in test [11], in [12] and in [13] was inactive.

In the case of `Cc1nc(N(C)C)nc(OC(=O)N(C)C)c1C`, the result in [1], in [2], in test [3], in test [17], in test [18] and in test [19] was inactive. Besides, the molecule was called inactive in test [5], in test [6], in test [8], in test [9], in [10] and in test [11]. Besides, the result in test [12] and in test [13] was inactive.

For the molecule `Cc1ccc(N=CN(C)C=Nc2ccc(C)cc2C)c(C)c1`, the AC50 (in general, the concentration giving half of the maximal activity seen) in test [1] was 38.6 µM (active); in test [3], 30.3 µM (active); in test [16], 15.3 µM (active); in test [8], 33 µM (active); in [10] it was 36 µM (active); in [11], 31.4 µM (active). Moreover, the results for the AC50 in [12] and in test [13] were 33 µM (active) and 31.6 µM (active), respectively. Moreover, the molecule was called inactive in [2], in test [14] and in test [17].

As for `COC(=O)c1c(C(F)F)nc(C(F)(F)F)c(C2=NCCS2)c1CC(C)C`, the AC50 was 6.71 µM (active) in test [1], 0.431 µM (active) in [17], 17.6 µM (active) in test [11] and 25.2 µM (active) in test [12]. Moreover, the molecule was classed as inactive in test [2], in test [14], in [6], in test [7], in [8] and in [10]. Also, the result in test [13] was inactive.

In the case of `N#Cc1c[nH]cc1-c1cccc2c1OC(F)(F)O2`, the AC50 in [1] was 20 µM (active); in [16], 5.61 µM (active); in [4], 19.5 µM (active); in test [7], 1.68 µM (active); in test [10], 20 µM (active); in [12], 20 µM (active). In test [13], the AC50 was 8.82 µM (active). The molecule was called inactive in test [2], in test [3], in test [17], in [5], in test [6] and in test [8]. The result in test [9] and in [11] was inactive.

Consider `COP(=S)(OC)SCn1nnc2ccccc2c1=O`, for which the result in test [1], in test [2], in test [14], in test [16], in [17] and in test [19] was inactive. Besides, the molecule was classed as inactive in test [5], in [7], in [8], in test [10], in test [11] and in test [13]. The half-maximal activity concentration (AC50) in test [12] was 30.2 µM (active).

Turning to `CC(C)=CC1C(C(=O)OCc2coc(Cc3ccccc3)c2)C1(C)C` (centres undefined), the AC50 was 8.05 µM (active) in test [1]; 13.1 µM (active) in test [4]; 8.92 µM (active) in test [8]; 10.4 µM (active) in test [10]; 7.53 µM (active) in test [12]; 9.03 µM (active) in test [13]. Also, the outcome in test [2], in test [14], in [15], in test [17], in test [18] and in test [6] was inactive. Further, the call in test [7], in test [9] and in [11] was inactive.
